# From PubChem BioAssay AID624300 (Southern Research Specialized Biocontainment Screening …, 2012)
# Screen size: about 2,400 compounds; about 360 (15%) were called active.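 Rule for the calls: active = viability falls under 70% at one or more tested concentrations, taken as toxicity; inactive = viability stays over 70% at every dose.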 A selection follows. Entries with a potency or affinity are not part of this list.
# Assay: viability loss in HeLa cells – cytotoxicity control for MgcRacGAP inhibitor project, dose response (AID 624300);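 note: 100% = median of untreated control wells on the same plate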
# Settings: CellTiter-Glo luminescence, 24 h; series mostly up to 100 µM; viability: at the top concentration
row,SMILES,viability
1,Oc1ccc(N=Cc2cc(Br)c(N3CCOCC3)o2)cc1,103% (inactive)
2,COc1ccccc1Nc1n[nH]c(=S)s1,92.9% (inactive)
3,O=C(Cn1c(C(=O)NCc2ccco2)cc2sccc21)c1ccccc1,93.1% (inactive)
4,COc1ccc(C=NNC(=O)c2cc(C)oc2C)cc1O,81% (inactive)
5,Cc1c(C(=O)N/N=C/c2ccc(O)cc2)sc(=S)n1C,106% (inactive)
6,Cc1nonc1C(=O)N/N=C/c1ccc(O)c(O)c1,91.9% (inactive)
7,Oc1cc(O)c2c(c1)O[C@H](c1ccc(O)c(O)c1)[C@H](O)C2,102% (inactive)
8,CCOC(=O)c1c(OCC)[nH]c2c1cc(O)c1ccccc12,98.7% (inactive)
9,c1coc(CSSCc2ccco2)c1,105% (inactive)
10,COc1cc(/C=N/n2nnnc2N)ccc1O,93.9% (inactive)
11,Cc1cc(C)cc(NC(=O)C(NCCN2CCOCC2)c2ccccc2)c1 (configuration not stated),94.9% (inactive)
12,CN=c1scc(C)n1/N=C/c1cc(Br)c(O)c(OC)c1,93.5% (inactive)
13,O=c1oc2cc(O)ccc2c2oc3cc(O)ccc3c12,98.3% (inactive)
14,CN(C)/C=C/c1oc2ccc(O)cc2c1[N+](=O)[O-],94.5% (inactive)
15,Cc1cc(O)ccc1N/C=C1\CCCC1=O,90.5% (inactive)
16,CC(C)COc1ccc(N)cc1OCC(C)C,104% (inactive)
17,Nc1cc2c([N+](=O)[O-])cccc2o1,95.3% (inactive)
18,COc1cc(Sc2ccc(C)cc2)c(OC)cc1N,94.1% (inactive)
19,COc1ccc(NCCC(O)c2ccc(Cl)cc2)cc1 (configuration not stated),106% (inactive)

row,SMILES,viability
1,COc1ccc(NC2CCCN(C(=O)COc3ccc(C(C)=O)cc3)C2)cc1 (configuration not stated),100% (inactive)
2,S=c1[nH]nc(-c2ccncc2)n1/N=C/c1ccccc1,100% (inactive)
3,COc1ccc(N2CCN(C(=O)c3ccc(Br)o3)CC2)cc1,105% (inactive)
4,O=[N+]([O-])c1ccc(C2CC(c3ccccc3)=Nc3ccccc3S2)cc1 (configuration not stated),85.2% (inactive)
5,CCOC1=C/C(=C/c2c(N)n3nc(S(=O)(=O)CC)sc3nc2=O)C=CC1=O,108% (inactive)
6,COc1ccc(OC(=O)c2cc(S(=O)(=O)N3CCCC3)ccc2Cl)cc1,97% (inactive)
7,O=C(Cn1c(C(=O)NCC2CCCO2)cc2sccc21)c1ccccc1 (configuration not stated),93.5% (inactive)
8,CCOc1cc(/C=N\NC(=O)CC(=O)NCCc2ccccc2)ccc1O,101% (inactive)
9,CS(=O)(=O)c1ccc2c(c1)sc1nc(=O)c(/C=C3/C=CC(=O)C(O)=C3)c(N)n12,94.4% (inactive)
10,COc1ccc(NCC(O)COc2ccc(C(C)(C)C)cc2)cc1 (configuration not stated),100% (inactive)
11,CCCCN(C)C(=O)C1CCN(Cc2ccc(OCc3ccccc3)cc2)CC1,90.2% (inactive)
12,C#CCOc1ccccc1CNC1CCN(Cc2ccccc2)CC1,97.2% (inactive)
13,O=C(NCCNCC(O)COc1ccc(O)cc1)N1CCOCC1 (configuration not stated),109% (inactive)
14,O=C(Cc1coc2cc(O)ccc12)NNC(=O)c1ccc(Br)s1,111% (inactive)
15,CCc1ccc(CNc2ccc(N3CCN(C(C)=O)CC3)cc2)cc1,99.8% (inactive)
16,COc1cc(N=Nc2ccc(C)cc2S(N)(=O)=O)c(C)cc1N,94.5% (inactive)
17,COc1cc(/C=N/NC(=O)CCNC(=O)c2ccccc2Cl)ccc1O,97.2% (inactive)
18,COc1cc(/C=C/C(=O)OCC(=O)Nc2ccc3c(c2)OCCO3)ccc1O,115% (inactive)
19,Oc1ccc(-c2csc(NCc3ccco3)n2)cc1,110% (inactive)

row,SMILES,viability
1,CN(c1ccc(O)cc1)c1nc(-c2cccnc2)cs1,98.8% (inactive)
2,COc1ccc(N)cc1NC(=O)CN1CCOCC1,92.2% (inactive)
3,CC/C(=N\O)c1ccc(O)c(OC)c1,99.7% (inactive)
4,CC(C(=O)N(C)Cc1ccccc1)N1CCN(C/C=C/c2ccccc2)CC1 (configuration not stated),93.8% (inactive)
5,COc1ccc(N2CCN(C(=O)CCCn3c(=O)c4cccn4c4cccnc43)CC2)cc1,96% (inactive)
6,COc1cccc(CN2CCN(Cc3cc(OC)c(OC)c(OC)c3)CC2)c1OC,100% (inactive)
7,Oc1ccc(/C=N/Nc2nccnc2Cl)c(O)c1,97.6% (inactive)
8,Nc1c(Cl)ncnc1N/N=C/c1ccc(O)cc1,108% (inactive)
9,CCOc1cc(/C=N/Nc2ncnc(Cl)c2N)ccc1O,87% (inactive)
10,COc1cc(/C(C)=N/NC(=O)C(O)(c2ccccc2)c2ccccc2)ccc1O,96.5% (inactive)
11,Cc1nc(C/C(=N\N)c2ccc(O)cc2O)cs1,98% (inactive)
12,O=C1CC(SC(=S)C2CCCC2=O)C(=O)N1 (configuration not stated),100% (inactive)
13,CC(CN1CCN(Cc2ccccc2)CC1)c1ccccc1 (configuration not stated),98.4% (inactive)
14,Cc1ccc(SCCN2CCN(Cc3ccccc3)CC2)cc1,92.2% (inactive)
15,CC(=O)c1c(Nc2ccc3c(c2)OCCO3)oc(C)cc1=O,102% (inactive)
16,CC(=O)N1CCN(c2ccc(N)cc2)CC1,104% (inactive)
17,Oc1ccc(/C=N/n2cc(-c3ccccc3)[nH]c2=S)cc1,97.2% (inactive)
18,Nc1ccc(C(=O)N/N=C/c2ccc(N3CCOCC3)s2)cc1,105% (inactive)
19,CN(c1ccccc1)c1ccc(/C=N/N2CCOCC2)cc1,106% (inactive)
